# Experimental data taken from PubChem BioAssay.
# Activity calls are given as the source filed them. Unless noted, no rule for the calls is given here.
# Columns and labels:
# [1] = compound effects on lung adenocarcinoma cell viability – A549, calcein-AM fluorescence, 48 h, basal, profiling panel (AID 1162); details: higher = more signal; also: test concentration not given here
# [2] = compound effects on differentiated 3T3-L1 adipocyte viability – cell-based, 3T3-L1 adipocytes, calcein-AM fluorescence, 48 h, basal, profiling panel (AID 1163); details: 3T3-L1 adipocytes viability, higher = more signal; also: test concentration not given here
# [3] = compound effects on hepatocellular carcinoma cell viability – HepG2, calcein-AM fluorescence, 48 h, basal, profiling panel (AID 1164); details: higher = more signal; also: test concentration not given here
# [4] = compound effects on multiple myeloma cell viability – MM1S, calcein-AM fluorescence, 48 h, basal, profiling panel (AID 1165); details: higher = more signal;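 also: viability of MM1S multiple myeloma cells under basal unstimulated conditions; test concentration not given here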
# [5] = calcein-AM signal in unstimulated myeloma cells – cell-based, calcein-AM fluorescence, 48 h, PK04 Diversity Set, profiling panel (AID 1166); details: RPMI8226 myeloma viability, higher = more signal;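 also: cells grown under basal conditions without added stimulus; test concentration not given here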
# [6] = JC-1 mitochondrial signal, unstimulated HepG2 cells – cell-based, JC-1 fluorescence, 24 h, 100 nL compound, profiling panel (AID 1167); details: HepG2 mitochondrial potential, higher = more signal; also: test concentration not given here
# [7] = JC-1 mitochondrial signal, unstimulated adipocytes – cell-based, JC-1 fluorescence, 3T3-L1 adipocytes, 24 h, 100 nL compound, profiling panel (AID 1168); details: JC-1 mitochondrial fluorescence, higher = more signal, called active from +8 up or from −8 down; also: test concentration not given here
# [8] = JC-1 mitochondrial signal, unstimulated myeloma cells – cell-based, JC-1 fluorescence, RPMI8226, 24 h, 100 nL compound, profiling panel (AID 1169); details: JC-1 mitochondrial potential fluorescence, higher = more signal; also: test concentration not given here
# [9] = JC-1 mitochondrial signal, unstimulated MM1S myeloma – cell-based, JC-1 fluorescence, 24 h, 100 nL compound, profiling panel (AID 1170); details: MM1S mitochondrial potential, higher = more signal; also: test concentration not given here
# [10] = resazurin metabolic signal in A549 cells – cell-based, resazurin fluorescence, 24 h, PK04 Diversity Set, profiling panel (AID 1171); details: A549 viability, higher = more signal, called active from +8 up or from −8 down; also: test concentration not given here
# [11] = resazurin metabolic signal in HepG2 cells – cell-based, resazurin fluorescence, 24 h, PK04 Diversity Set, profiling panel (AID 1172); details: HepG2 viability, higher = more signal; also: test concentration not given here
# [12] = budding yeast growth changes without added modifier – OD600, strain BY4716, 24 h, basal condition, primary screen (AID 1173); details: S. cerevisiae BY4716 growth, OD600, 24 h; higher = more signal, called active from +8 up or from −8 down
# [13] = viability profiling in MM1S myeloma cells – cell-based, resazurin fluorescence, basal, 24 h, PK04 Diversity Set, profiling panel (AID 1174); details: higher = more signal, called active from +8 up or from −8 down; also: test concentration not given here
# [14] = target: Dihydroorotate dehydrogenase (quinone), mitochondrial (Plasmodium falciparum (isolate 3D7)) (UniProt Q08210); experiment: inhibition of P. falciparum DHODH – biochemical, C-terminal His tag, absorbance 600 nm, primary screen (AID 1175); details: PfDHODH enzyme, DCIP absorbance 600 nm; higher = more signal, called active from +8 up or from −8 down;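 also: recombinant parasite enzyme with a five histidine tag at its C terminus; test concentration not given here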
# Dihydroorotate dehydrogenase (quinone), mitochondrial (Plasmodium falciparum (isolate 3D7)), sequence (Q08210 whole entry, looked up): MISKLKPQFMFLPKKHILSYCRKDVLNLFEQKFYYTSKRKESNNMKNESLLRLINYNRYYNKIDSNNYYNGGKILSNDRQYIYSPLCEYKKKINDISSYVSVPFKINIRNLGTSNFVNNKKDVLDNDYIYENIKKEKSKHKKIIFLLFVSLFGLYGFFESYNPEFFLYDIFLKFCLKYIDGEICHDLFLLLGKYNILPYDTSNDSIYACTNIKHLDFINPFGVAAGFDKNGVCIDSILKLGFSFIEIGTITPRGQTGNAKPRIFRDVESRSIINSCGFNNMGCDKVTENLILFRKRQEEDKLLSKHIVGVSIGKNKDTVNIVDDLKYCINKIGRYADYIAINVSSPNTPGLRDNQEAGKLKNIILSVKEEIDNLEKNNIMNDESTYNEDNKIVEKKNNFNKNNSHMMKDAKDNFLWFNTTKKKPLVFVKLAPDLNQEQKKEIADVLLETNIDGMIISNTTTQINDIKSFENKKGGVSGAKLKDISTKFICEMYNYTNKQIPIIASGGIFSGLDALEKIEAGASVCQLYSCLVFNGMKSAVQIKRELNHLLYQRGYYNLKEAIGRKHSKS
# [15] = inhibition of PAO1 biofilm formation – strain PAO1, LB-PBS medium, absorbance 600 nm, primary screen (AID 1176); also: test concentration not given here; details: P. aeruginosa PAO1 growth/biofilm, A600, 12 h; higher = more signal
# [16] = growth modulation of vineyard yeast isolate – strain RM11-1a, OD600, basal, 24 h, primary screen (AID 1177);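 also: cultures grown under basal conditions with no added stressor; test concentration not given here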; details: S. cerevisiae RM11-1a growth, OD600, 24 h; higher = more signal, called active from +8 up or from −8 down
# [17] = growth of efflux-deficient E. coli DRC39 – strain DRC39, OD650, 24 h, E. coli filamentation inducers, primary screen (AID 1178);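 also: growth measured as culture turbidity by optical density at 650 nm; test concentration not given here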; details: E. coli DRC39 acrAB, higher = more signal, called active from +8 up or from −8 down
# [18] = growth of efflux-deficient E. coli DRC39 – strain DRC39, OD650, 48 h, E. coli filamentation inducers, primary screen (AID 1179);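 also: screen aims at cell division blockers that make cells filament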; details: E. coli DRC39 delta-acrAB growth, higher = more signal, called active from +8 up or from −8 down
# [19] = viability profiling in RPMI8226 myeloma cells – cell-based, resazurin fluorescence, basal, 24 h, PK04 Diversity Set, profiling panel (AID 1180); details: higher = more signal;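 also: RPMI8826 multiple myeloma cell line at 5000 cells per well; test concentration not given here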
# [20] = target: E3 ubiquitin-protein ligase XIAP (Homo sapiens) (UniProt P98170); experiment: small molecules binding XIAP protein – biophysical, small-molecule microarray, fluorescence 635 nm, primary screen (AID 1181); details: higher = more signal;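 also: score merges 667 nm emission and signal to noise over triplicate slides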
# E3 ubiquitin-protein ligase XIAP (Homo sapiens), sequence (P98170 whole entry, looked up): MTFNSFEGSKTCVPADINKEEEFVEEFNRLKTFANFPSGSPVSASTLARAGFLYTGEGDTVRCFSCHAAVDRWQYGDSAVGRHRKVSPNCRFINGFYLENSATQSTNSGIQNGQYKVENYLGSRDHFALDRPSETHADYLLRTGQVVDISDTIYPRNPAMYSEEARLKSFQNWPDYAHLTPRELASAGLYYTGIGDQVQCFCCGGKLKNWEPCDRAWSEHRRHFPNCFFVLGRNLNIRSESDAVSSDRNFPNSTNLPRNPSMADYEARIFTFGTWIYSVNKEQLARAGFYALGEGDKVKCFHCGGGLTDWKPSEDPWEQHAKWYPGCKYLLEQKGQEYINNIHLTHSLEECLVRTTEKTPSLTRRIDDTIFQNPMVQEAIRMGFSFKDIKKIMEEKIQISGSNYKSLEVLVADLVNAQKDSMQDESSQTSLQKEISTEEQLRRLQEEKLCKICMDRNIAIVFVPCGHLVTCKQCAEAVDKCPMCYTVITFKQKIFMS
Compound,z-score [1],z-score [2],z-score [3],z-score [4],z-score [5],z-score [6],z-score [7],z-score [8],z-score [9],z-score [10],z-score [11],z-score [12],z-score [13],composite z-score [14],z-score [15],z-score [16],z-score [17],z-score [18],z-score [19],composite z-score [20]
COc1cccc(C)c1NC(=O)O[C@H]1[C@H](OC(=O)Nc2ccccc2)[C@@H](OC(=O)Nc2ccccc2)[C@@H](OC)O[C@@H]1CO,-1.86,0.861,-1.9,-2.59,-3.26,-0.702,1.17 (inactive),-1.05,0.0418,-3.49 (inactive),-2,0.748 (inactive),-3.79 (inactive),-0.0526 (inactive),1.28 (inactive),2.78 (inactive),0.655 (inactive),-0.667 (inactive),-2.85,0.06
O=C1C2C=CC(C(O)C3CC=CCC3)N(Nc3ccc([N+](=O)[O-])cc3)C2C(=O)N1c1ccccc1 (stereo not given),-0.562,0.243,-1.55,0.25,-0.738,-1.02,-1.43 (inactive),-0.374,0.000383,-0.383 (inactive),-0.681,-0.541 (inactive),-0.428 (inactive),0.354 (inactive),1.29 (inactive),-0.0935 (inactive),-0.544 (inactive),-0.861 (inactive),-0.617,0.26
COC(=O)[C@@]1(Cc2ccc(F)cc2)[C@@H]2C(=CC(=O)[C@H]2CC(=O)C(=O)N2CCCC2)CN1C(=O)c1ccccc1,-1.77,1.16,-1.32,-2.6,-4.29,3.9,-0.568 (inactive),-0.686,-2.82,-1.97 (inactive),-1.96,0.336 (inactive),-2.67 (inactive),-3.95 (inactive),2.55 (inactive),0.381 (inactive),0.132 (inactive),-0.363 (inactive),-5.25,-0.0391
COc1ccc(C(O)C2C=CC3C(=O)N(C)C(=O)C3N2Nc2ccccc2)cc1 (stereo not given),-1.12,-0.221,-0.393,0.291,-0.301,-1.27,-0.0635 (inactive),-0.176,-0.153,-1.27 (inactive),-1.73,-3.09 (inactive),-0.956 (inactive),-0.685 (inactive),1.33 (inactive),-0.119 (inactive),-0.386 (inactive),-0.605 (inactive),-1.08,0.032
Cc1ccc(S[C@]2(C(=O)NC(C)C)CC(=O)N(Cc3ccccc3)[C@@H]2c2ccc(CO)cc2)cc1,1.72,-0.089,1.15,0.0456,1.23,1.18,0.391 (inactive),0.135,-0.177,-0.3 (inactive),0.15,-0.0962 (inactive),-0.792 (inactive),-1.33 (inactive),0.637 (inactive),-0.949 (inactive),1.19 (inactive),1.62 (inactive),1,-0.177
CCOC(=O)C[C@H]1[C@H](OC(=O)c2ccccc2-c2ccccc2)[C@@H](NC(=O)CC(C)C)c2cc(OCCCO)ccc2N1C(=O)c1ccccc1,0.682,1.32,-0.177,-0.271,0.107,2.01,0.197 (inactive),-0.986,-0.0327,1.65 (inactive),0.928,-1.04 (inactive),0.351 (inactive),-0.6 (inactive),0.13 (inactive),-0.71 (inactive),1.51 (inactive),0.973 (inactive),-0.503,0.0412
O=C1C[C@@](C(=O)NCC(F)(F)F)(c2ccc([N+](=O)[O-])cc2)[C@@H](c2ccc(CO)cc2I)N1CC12CC3CC(CC(C3)C1)C2,-2.05,0.463,-5.2,-3.84,-4.03,-0.436,2.16 (inactive),-0.9,-2.17,-3.86 (inactive),-4.52,-1.42 (inactive),-7.22 (inactive),-1.13 (inactive),1.11 (inactive),-0.355 (inactive),0.213 (inactive),1.29 (inactive),-6.47,-0.0287
CC(C)(C)OC(=O)CC[C@]1(C(=O)N2CCOCC2)COC(c2ccc(OCCCO)cc2)=N1,0.204,-0.492,1.26,0.571,-0.785,2.31,-0.305 (inactive),-0.44,-0.143,0.216 (inactive),0.329,-0.444 (inactive),0.475 (inactive),-0.0274 (inactive),0.149 (inactive),0.568 (inactive),1.21 (inactive),1.37 (inactive),0.227,0.0996
